According to PubChem BioAssay AID1159580 (chemical genetic matrix, 2015):
“And” between values parts separate entries of the source, which are not always exact repeats. Equal entries are not always repeated. Out of some 5,500 compounds screened, about 2,000 (36%) were called active. Not shown: some 18% with an inconclusive outcome. No stated cut-off is given here; in the data, active means normalized growth mostly below about 0.91 (no sharp cut-off); inconclusive means no clear call, values can overlap the other calls; inactive means mostly above about 0.92. The list shows a part of the results.

Assay: chemical genetic growth profiling, strain panel (AID 1159580);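 further: tested at 20 µM; growth read once vehicle control cultures reached saturation at 30 °C; 1 = growth at the plate median or of vehicle wells; lower values mean less growth of the strain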
Settings: S. cerevisiae deletion strains, growth OD

Measured: normalized growth

CC(C[N+](C)(C)C)OC(N)=O (centres undefined)
inactive: locus YAL013W, strain DEP1, hits give low values 0.991 | locus YAL021C, strain ccr4, hits give low values 1.05 | locus YAL026C, strain drs2, hits give low values 1.03 | locus YAL030W, strain snc1, hits give low values 1.02 | locus YAL040C, strain CLN3, hits give low values 1 | locus YBL061C, strain skt5, hits give low values 1.03 | locus YBR009C, strain hhf1, hits give low values 1.01 | locus YBR021W, strain FUR4, hits give low values 1.01 | locus YBR023C, strain chs3, hits give low values 1.03 | locus YBR171W, strain sec66, hits give low values 1.05 | locus YBR229C, strain ROT2, hits give low values 0.994 | locus YBR231C, strain swc5, hits give low values 1.01 | locus YBR279W, strain paf1, hits give low values 1.03 | locus YCL011C, strain gbp2, hits give low values 1.01 | locus YCL016C, strain dcc1, hits give low values 1.03 | locus YCL029C, strain bik1, hits give low values 0.988 | locus YCL061C, strain MRC1 (second series), hits give low values 1 | locus YCL061C, strain MRC1, hits give low values 1.01 | locus YCL069W, strain vba3, hits give low values 1.03 | locus YCR088W, strain abp1, hits give low values 1.03 | locus YDL005C, strain med2, hits give low values 1.01 | locus YDL035C, strain GPR1, hits give low values 1.04 | locus YDL040C, strain nat1, hits give low values 1.02 | locus YDL074C, strain BRE1, hits give low values 0.947 | locus YDL101C, strain DUN1, hits give low values 0.976 | locus YDL185W, strain tfp1, hits give low values 0.981 | locus YDL192W, strain arf1, hits give low values 0.983 | locus YDR001C, strain nth1, hits give low values 1.03 | locus YDR069C, strain doa4, hits give low values 1.01 | locus YDR101C, strain arx1, hits give low values 0.991 | locus YDR137W, strain rgp1, hits give low values 1.04 | locus YDR150W, strain NUM1, hits give low values 1.01 | locus YDR159W, strain sac3, hits give low values 0.982 | locus YDR162C, strain NBP2, hits give low values 1.02 | locus YDR195W, strain ref2 1 | locus YDR297W, strain sur2, hits give low values 1.02 | locus YDR318W, strain mcm21, hits give low values 0.985 | locus YDR334W, strain swr1, hits give low values 1.03 | locus YDR335W, strain msn5, hits give low values 1.03 | locus YDR363W, strain ESC2, hits give low values 0.974 | locus YDR388W, hits give low values 0.992 | locus YDR392W, strain spt3, hits give low values 0.962 | locus YDR502C, strain sam2, hits give low values 0.991 | locus YEL003W, strain gim4, hits give low values 1.01 | locus YEL037C, strain rad23, hits give low values 1.04 | locus YEL061C, strain CIN8 (second series), hits give low values 1.03 | locus YEL061C, strain CIN8, hits give low values 0.995 | locus YER002W, strain NOP16, hits give low values 1.02 | locus YER015W, strain faa2, hits give low values 1.02 | locus YER016W, strain bim1, hits give low values 1.02 | locus YER110C, hits give low values 0.972 | locus YER111C, strain swi4, hits give low values 1.04 | locus YER155C, strain BEM2 (second series), hits give low values 0.998 | locus YER155C, strain BEM2, hits give low values 0.986 | locus YER167W, strain BCK2, hits give low values 1.01 | locus YFR010W, strain ubp6, hits give low values 1.02 | locus YGL078C, strain dbp3, hits give low values 0.982 | locus YGL086W, strain mad1, hits give low values 0.984 | locus YGL167C, strain pmr1, hits give low values 1.04 | locus YGL173C, strain kem1, hits give low values 1.01 | locus YGL227W, strain vid30, hits give low values 1.02 | locus YGL240W, strain doc1, hits give low values 1.01 | locus YGL248W, strain PDE1, hits give low values 0.987 | locus YGL253W, strain hxk2, hits give low values 1.02 | locus YGR078C, strain PAC10, hits give low values 0.986 and 0.968 | locus YGR135W, strain pre9, hits give low values 0.987 | locus YGR229C, strain SMI1, hits give low values 1.03 | locus YGR252W, strain gcn5, hits give low values 1.04 | locus YHR013C, strain ard1, hits give low values 1.03 | locus YHR027C, strain rpn1, hits give low values 1.03 | locus YHR030C, strain SLT2, hits give low values 0.991 and 0.986 | locus YHR079C, strain IRE1 (second series), hits give low values 0.975 | locus YHR079C, strain IRE1, hits give low values 0.976 | locus YHR094C, strain hxt1, hits give low values 0.982 | locus YHR129C, strain ARP1, hits give low values 0.988 | locus YHR142W, strain chs7, hits give low values 1.04 | locus YHR200W, strain rpn10, hits give low values 0.987 | locus YIL066C, strain RNR3, hits give low values 1.01 | locus YIL073C, strain SPO22, hits give low values 1.04 | locus YIL125W, strain kgd1, hits give low values 0.979 | locus YIR030C, strain dcg1, hits give low values 0.976 | locus YJL092W, strain hpr5, hits give low values 1.02 | locus YJL095W, strain BCK1 (second series), hits give low values 1.05 | locus YJL095W, strain BCK1, hits give low values 0.985 and 0.982 | locus YJL115W, strain asf1, hits give low values 1.04 | locus YJL129C, strain trk1, hits give low values 1.04 | locus YJL134W, strain LCB3, hits give low values 0.989 | locus YJL154C, strain vps35, hits give low values 1.03 | locus YJL164C, strain tpk1, hits give low values 1.03 | locus YJL166W, strain qcr8, hits give low values 1.01 | locus YJL168C, strain set2, hits give low values 0.981 | locus YJL187C, strain SWE1 (second series), hits give low values 0.987 | locus YJL187C, strain SWE1, hits give low values 1.03 | locus YJR043C, strain POL32, hits give low values 1.05
